From PubChem BioAssay (EPA / NIEHS)
Calls of active or inactive are those of the source. How the source made its calls: active means hit-call score of the fitted dose curve at least 0.9, where 1 is the maximum; inactive means score below 0.9.

These compounds were tested on solute carrier (SLCO1B1), SLCO1B1 (gene 10599) (assay: LTEA_HepaRG_SLCO1B1: Life Technologies and Expression Analysis (LTEA) Assay for solute carrier (SLCO1B1) using HepaRG (AID 2283530)). Details: mRNA level, 48 h; actives raise or lower the signal.
In short: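 SLCO1B1 transcript levels were quantified by TaqMan qRT-PCR using three housekeeping genes for normalization. This followed 48 h chemical exposure (100 uM top, half-log, 8 points, 0.5% DMSO) of HepaRG liver cells, with gain or loss fitted relative to DMSO.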
With `CCCCCc1ccc(N)cc1` the outcome was “inactive”.
With `Cc1c2ccccc2c(C)c2c1ccc1ccccc12` the AC50 was 59.5 µM (active).
In the case of `O=CCCCC=O`, the outcome is reported as “inactive”.
For `Cc1cn([C@H]2C[C@H](N=[N+]=[N-])[C@@H](CO)O2)c(=O)[nH]c1=O`, the outcome was “inactive”.
In the case of `Cc1occc1C(=O)Nc1ccc(C(=O)N2CCC(F)(F)/C(=C\C(=O)N3CCC(N4CCCCC4)CC3)c3ccccc32)cc1`, the outcome is reported as “inactive”.
In the case of `OC12N=C(c3ccccc3)SC1Cc1cc(Cl)ccc12` (stereo not drawn), the AC50 is reported as 32.9 µM (active).
In the case of `CC(C)(O)c1ccc(CNC(=O)c2cccnc2Oc2ccc3nonc3c2)cc1`, the outcome is reported as “inactive”.
In the case of `O=C1CCC(C2CCCCC2)CC1`, the outcome is reported as “inactive”.
With `NCc1cccc(C2CCN(C(=O)c3ccc(C#Cc4ccccc4F)o3)CC2)c1` the AC50 was 88.5 µM (active).
`c1ccc2ccccc2c1` was tested, and the outcome was “inactive”.
For `O=C(O)Cn1c(=O)n(Cc2ccc(Br)cc2F)c(=O)c2ccc(Cl)cc21`, the outcome was “inactive”.
In the case of `C[C@]12CC[C@@H]3c4ccc(O)cc4CC[C@H]3[C@@H]1CCC2=O`, the outcome is reported as “inactive”.
In the case of `OCCO`, the outcome is reported as “inactive”.
In the case of `COc1cc(C(=O)NC2CCN(C)CC2)ccc1Nc1ncc2c(n1)N(C1CCCC1)CC(F)(F)C(=O)N2C`, the AC50 is reported as 7.47 µM (active).
`O=C(OCCCCCCOC(=O)c1ccccc1)c1ccccc1` was tested, and the outcome was “inactive”.
In the case of `Cc1ncc(CO)c(CO)c1O`, the outcome is reported as “inactive”.
For `COc1ccc2cc(S(=O)(=O)N[C@H](CC(=O)N[C@H](Cc3ccc(CN4[C@H](C)CCC[C@@H]4C)cc3)C(=O)N(C)C(C)C)c3ccc4c(c3)OCO4)ccc2c1`, the AC50 was 26.3 µM (active).
`O=C(Nc1ccc(Cl)cc1)Nc1ccc(Cl)c(Cl)c1` was tested, and the AC50 was 18.7 µM (active).
